Measurements published in PubChem BioAssay AID819 (Columbia University Molecular Screening Center, 2007).
Among all 94,000 compounds or so, about 280 (0.3%) were called active. The entries come from a sample that favours actives as a whole. Unmarked numbers belong to inactive results.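 The calls were made as follows: active = activation above 40%, about the mean plus 3 SD, also judged a hit on visual image review; inconclusive = activation above 40% but not a hit on visual review; inactive = activation not above 40% and no visual hit.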

experiment: enhancers of NFkB p65 translocation in HUVEC – imaging, IL-1B stimulus, high-content imaging, primary screen (AID 819); settings: HUVEC IL-1B NFkB p65 nuclear translocation imaging; at 2 µM; active compounds read high;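 also: percent activation is computed from the nuclear over cytoplasmic p65 intensity ratio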

| Structure (SMILES) | activation |
| --- | --- |
| CCNC(=S)NNC(=O)Cc1ccccc1 | 0.95% |
| CCOC(=O)/C(=C\c1ccc([N+](=O)[O-])cc1)C(=O)c1cc(C(C)=O)c(Nc2ccccc2)s1 | -4.36% |
| O=C(O)c1ccccc1-c1ccccc1C(=O)Nc1cccc2ccccc12 | 8.14% |
| CCOC(=O)CC(=O)CSc1nc(-c2ccccc2)cc(-c2ccc(Cl)cc2)c1C#N | 5.19% |
| Cc1ccc(NC(=O)C(C)c2cccc(C(=O)c3ccccc3)c2)cc1 (stereo not drawn) | -0.9% |
| CCOC(=O)c1c(NC(=O)CSc2nnc(CNc3ccc(C)cc3C)o2)sc(C)c1C | 13.4% |
| O=[N+]([O-])c1ccccc1OCCCCN1CCCCC1 | -1.68% |
| COc1cccc(/C=N/NC(=O)C(=O)N2CCCC2)c1 | -4.21% |
| CCOc1ccc(-c2c(C)n([O-])c3c([n+]2=O)CCCC3)cc1 | 0.86% |
| Cc1ccc2[nH]c(=O)c(CN(CCCN(C)C)C(=O)Nc3cccc(Cl)c3)cc2c1 | 20.3% |
| NS(=O)(=O)c1ccc(Nc2nc(-c3ccccc3)cs2)cc1 | -18.6% |
| COC(=O)c1cccc(-n2[nH]nnc2=S)c1 | -3.54% |
| CCOc1cc(/C=C2/N=C(c3ccc(C(C)(C)C)cc3)OC2=O)cc(Cl)c1OS(C)(=O)=O | 15.4% |
| O=C(Nc1ccccc1[N+](=O)[O-])C1C(c2ccccc2)=C1c1ccccc1 | -5.91% |
| COc1ccc(CC(=O)c2ccc(O)cc2O)cc1OC | 3.51% |
| N#Cc1ccc(Oc2cc(C(F)(F)F)nc(-c3ccccn3)n2)cc1 | 49.2% (active) |
| O=C(NC1CCc2ccccc21)C12CN(Cc3ccccc3)CC1C(c1cccc([N+](=O)[O-])c1)=NO2 (stereo not drawn) | -3.33% |
| O=C(c1ccc(Cl)cc1)c1cnc(Nc2ccccc2)s1 | -1.4% |
| COC(=O)CNC(=O)c1ccccc1[N+](=O)[O-] | 2.74% |
| Cc1ccc(-c2cc(C(=O)Nc3nn[nH]n3)c3ccccc3n2)c(C)c1 | -7.54% |
| Cc1cccc(-n2ncc(C#N)c2-n2cccc2)c1 | -2.16% |

| Structure (SMILES) | activation |
| --- | --- |
| CN(CC#CCC(c1ccccc1)c1ccccc1)C(C)(C)C | 6.49% |
| O=C(CSCc1ccc([N+](=O)[O-])cc1)Nc1cccc(C(=O)Nc2ccccc2C(=O)O)c1 | 7.87% |
| CCN(CC)c1nc(-c2ccccc2)cc(C(F)(F)F)c1C#N | 1.7% |
| Cc1[nH][nH]c(=O)c1N=Nc1ccccc1 | 19.6% |
| O=C(CN1CCN(c2ccc(Cl)cc2)CC1)N1CCCC1 | -4.06% |
| O=C(Cn1cncn1)N/N=C/c1c2ccccc2cc2ccccc12 | -10.3% |
| CCOC1CS(=O)(=O)CC1OCC (stereo not drawn) | 12.8% |
| COc1ccccc1CSc1nc2ccccc2[nH]1 | 0.73% |
| O=C(Cc1ccccc1)Nc1c(C(=O)N2CCCCCC2)cnn1-c1ccccc1 | -2.59% |
| CC(=O)c1cnn(-c2cc(Oc3ccc(F)cc3)ncn2)c1C | 10.6% |
| O=S(=O)(c1ccc(F)cc1)n1ccc(-c2cnc(-c3ccccc3)s2)n1 | 5.1% |
| CC(Sc1nnc(Cc2ccc([N+](=O)[O-])cc2)o1)C(N)=O (stereo not drawn) | 0.99% |
| COc1ccc(C(=O)n2nc(-c3ccc(C)cc3)nc2N)cc1OC | -6.6% |
| CCCOn1c(-n2nc(C)cc2C)nc2ccccc2c1=O | 121% (active) |
| O=C(N/N=C/C=C/c1ccccc1)C1CC1(c1ccccc1)c1ccccc1 (stereo not drawn) | 4.51% |
| CCOC(=O)C1(S(=O)(=O)c2ccccc2)CCN(Cc2ccccc2)CC1 | 2.52% |
| S=C(NCCC1=CCCCC1)Nc1ccccc1 | -10.4% |
| Cc1nnc(SCC(=O)N/N=C/c2cn(-c3ccccc3)nc2-c2ccc(F)cc2)n1-c1ccccc1 | -16.3% |
| CCOC(=O)c1c(NC(=S)NC(=O)c2ccco2)sc2c1CCCC2 | 53.7% (active) |
| COC(=O)c1cc(OC)c(OC)cc1NC(=O)CSc1ccc(C)cc1 | -0.33% |
| COc1ccc(OCC(=O)NN2Cc3ccccc3C2=N)cc1 | 12.3% |

| Structure (SMILES) | activation |
| --- | --- |
| COc1ccc(C(=O)Cc2cnn(-c3ccccc3)c2)c(O)c1 | 52.4% (active) |
| COc1ccc2c(c1OC)C(=O)OC2c1c(O)nc(SC)n(-c2ccccc2)c1=O (stereo not drawn) | 1.27% |
| O=C(Cc1ccc(S(=O)(=O)N2CCOCC2)s1)NCCC(c1ccccc1)c1ccccc1 | 7.66% |
| O=C(Nc1ccc(Br)c2cccnc12)c1ccc(Cn2cc([N+](=O)[O-])cn2)o1 | 25.7% |
| CCOC(=O)C1=C(c2ccccc2)N=C2SCC(=O)N2C1c1ccc(O)c(OC)c1 (stereo not drawn) | 22.6% |
| COc1ccc(OC)c(C(=O)c2coc3ccc(O)c(CN4CCOCC4)c23)c1 | -5.05% |
| COc1ccc(C2CC(c3cccs3)=Nc3ccccc3S2)cc1OC (stereo not drawn) | 3.96% |
| O=c1nc2s/c(=C\c3ccco3)c(=O)n2nc1Cc1ccccc1 | 10.3% |
| O=C(Cn1c(-c2cscn2)nc2ccccc21)Nc1ccc(Cl)cc1 | 3.1% |
| CCOC(=O)c1c(C)oc2cc(Br)c(OCC(N)=O)cc12 | -3.13% |
| COc1cccc(-c2cc(C(=O)N/N=C/c3ccc(OC)c(COC(C)=O)c3)c3ccccc3n2)c1 | 0.06% |
| CCN1CCN(Cc2c(O)ccc3c(=O)c(-c4ccc(OC)c(OC)c4)c(C(F)(F)F)oc23)CC1 | 65.5% (active) |
| OCCN(Cc1ccccc1)Cc1ccc(Cl)cc1 | -4.34% |
| O=C(c1ccc2c(c1)OCO2)N1CCOCC1 | -1.72% |
| O=C(OCc1cn(-c2ccc(Cl)c(Cl)c2)nn1)c1ccccc1Cl | 12.2% |
| CCOC(=O)c1c(NC(=O)CSc2nnc(C)c(=O)[nH]2)sc2c1CCC2 | -7.67% |
| CCC1(CC)NC(=O)N(CC(=O)OCC(=O)Nc2ccc(C(F)(F)F)cc2)C1=O | -31.3% |
| COC(=O)c1c(NC(=O)CSc2nncs2)sc2c1CCCCC2 | 144% (active) |
| Cc1cccc(C)c1NC1=NC(=S)N(c2ccc(N(C)C)cc2)C1(C)C | -11.7% |
| CC(C)c1ccc(NC(=O)CCN2C(=O)c3ccc([N+](=O)[O-])cc3C2=O)cc1 | 6.09% |
| CC(=O)NC1=NN(C(C)=O)C(C)(c2ccc(Cl)s2)S1 (stereo not drawn) | -0.11% |
